Compound activity (PubChem)
Hits are enriched below; roughly 4.6% of the tested compounds scored in any of these assays.
DAX1 inh-1 = NR0B1 (DAX1) inhibition. P51843. inhibition, % at 6.75 µM. AID 504766. HEK293 Gal4-DAX1 luciferase reporter, luminescence. 340,000 compounds, 0.99% hits;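 active means inhibition above the mean over all tested compounds plus 3 SD, cut at about 4.2% in these data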;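 further: 0% = DAX1-transfected cells with DMSO and 100% = empty-vector control cells with DMSO; inhibition shows as a rise in luminescence from relieved DAX1 repression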
Wee1 degr inh = inhibitors of human Wee1 degradation; P30291; HeLa Luc-Wee1K328M stability, luciferase luminescence; 100% = proteasome inhibitor MG132 effect; reporter increase, % at 5 µM; 220,000 compounds, 1.2% hits; AID 1321;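 active means activation above the mean of all tested compounds plus 3 SD, set per screening run, cut at about 8.8% in these data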;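 further: cells exposed to compound for 20 h before luminescence read; 0% = DMSO alone and 100% = MG132 at 30 µM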
Target sequence (P30291 whole entry K328M): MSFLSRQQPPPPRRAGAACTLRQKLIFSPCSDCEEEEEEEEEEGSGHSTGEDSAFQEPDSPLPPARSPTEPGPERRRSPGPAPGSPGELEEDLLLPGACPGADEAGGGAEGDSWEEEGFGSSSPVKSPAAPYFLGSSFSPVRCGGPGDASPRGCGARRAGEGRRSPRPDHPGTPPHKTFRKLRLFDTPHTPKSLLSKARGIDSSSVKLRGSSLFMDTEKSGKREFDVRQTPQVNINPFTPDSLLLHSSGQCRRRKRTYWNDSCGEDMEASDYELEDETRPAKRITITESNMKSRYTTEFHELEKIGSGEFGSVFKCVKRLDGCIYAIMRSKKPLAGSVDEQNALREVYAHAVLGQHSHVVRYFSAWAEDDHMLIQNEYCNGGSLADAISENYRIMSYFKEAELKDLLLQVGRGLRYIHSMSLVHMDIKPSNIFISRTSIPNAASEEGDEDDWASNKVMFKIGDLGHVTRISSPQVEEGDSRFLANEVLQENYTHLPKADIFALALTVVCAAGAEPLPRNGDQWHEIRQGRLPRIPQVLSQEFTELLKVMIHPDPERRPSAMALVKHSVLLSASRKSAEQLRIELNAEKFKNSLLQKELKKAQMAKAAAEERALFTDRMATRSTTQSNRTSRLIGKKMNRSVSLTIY
ssDAF12 agonist = activators of S. stercoralis DAF-12 nuclear receptor; HEK293 ssDAF-12/GRIP1 lit1-tk-luc reporter, luminescence; % of 3 µM dafachronic acid response; 370,000 compounds, 1% hits; AID 652126; activation, % at 6.8 µM;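 active means activation above the mean over all tested compounds plus 3 SD, cut at about 0.9% in these data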;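 further: 0% = DMSO-only wells and 100% = 3 µM delta7-dafachronic acid wells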
hcDAF12 agonist = H. contortus DAF-12 activation, primary screen; activation, % at 6.8 µM; HEK293 hcDAF-12 lit1-tk-luc reporter, luminescence; 0% DMSO, 100% Δ7-dafachronic acid; 370,000 compounds, 1.4% hits;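 active means activation above the mean of all tested compounds plus 3 SD, cut at about 5.5% in these data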;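 further: 100% = response to 3 µM Δ7-dafachronic acid high control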
hgDAF-12 ag = hgDAF-12 agonism, primary luciferase screen. 370,000 compounds, 1.8% hits. HEK293 GAL4-hgDAF12 UAS-luciferase reporter, agonist luminescence; normalized to butyrate control. activation, % at 6.8 µM. AID 687014;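 active means activation above a cutoff set at the mean of all screened compounds plus 3 SD, cut at about 10% in these data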;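 further: 0% = DMSO wells and 100% = sodium butyrate wells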
DAX1 inh-2 = blocks DAX1 repression of SF-1 activated StAR promoter | inhibition, % at 6.8 µM | HEK293T StAR-luciferase reporter, SF-1/DAX-1 repression relief | AID 652010 | 370,000 compounds, 1.1% hits;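 active means inhibition above the mean over all tested compounds plus 3 SD, cut at about 3.6% in these data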;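 further: 0% = DAX-1 cells with DMSO and 100% = cells lacking DAX-1 with DMSO; higher inhibition means more luminescence from relief of DAX-1 repression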
The depositor's hits bear a star.

`C/C(=N/NC(=O)c1ccc(C)s1)c1ccncc1` gave DAX1 inh-1 2, ssDAF12 agonist -1, hcDAF12 agonist 5, hgDAF-12 ag 4 and DAX1 inh-2 1.
`O=C(CCl)Nc1cccc(-c2cnc3ccccc3n2)c1` gave DAX1 inh-1 -3, Wee1 degr inh 0, ssDAF12 agonist -2, hcDAF12 agonist -1, hgDAF-12 ag 6 and DAX1 inh-2 -3.
`O=S(=O)(CC1NCCc2ccccc21)NCc1ccccc1` (centres undefined) gave ssDAF12 agonist 0, hcDAF12 agonist 2, hgDAF-12 ag -2 and DAX1 inh-2 0.
`COC(=O)[C@]12C[C@H](CC(=O)NCc3ccc(C)o3)C(=O)N(CCc3ccc(OC)c(OC)c3)C1=C[C@H](C(C)(C)C)O[C@@H]2C` gave ssDAF12 agonist -1, hcDAF12 agonist -2, hgDAF-12 ag -1 and DAX1 inh-2 -1.
For CCOC(=O)CNC(=O)CSc1nnc(NC(=O)c2ccc(C)cc2)s1 the results were DAX1 inh-1 -1, Wee1 degr inh 3, ssDAF12 agonist 0, hcDAF12 agonist 6.4*, hgDAF-12 ag 13* and DAX1 inh-2 2.
Screening CNC(=O)c1ccc(-c2cc3onc(-c4ccccc4)c3c(=O)n2C)cc1 returned DAX1 inh-1 1, ssDAF12 agonist -1, hcDAF12 agonist 2, hgDAF-12 ag 1 and DAX1 inh-2 0.
For CCOc1ccc(CN(CCO)CCO)cc1[N+](=O)[O-] the results were DAX1 inh-1 0, Wee1 degr inh 9.0*, ssDAF12 agonist -1, hcDAF12 agonist -1, hgDAF-12 ag -1 and DAX1 inh-2 0.
CCCCN(CCCC)S(=O)(=O)c1ccc(C(=O)Nc2nnc(CSC)o2)cc1 was read as DAX1 inh-1 4.2*, Wee1 degr inh 3, ssDAF12 agonist 0, hcDAF12 agonist -1, hgDAF-12 ag -2 and DAX1 inh-2 0.
For CC(=O)c1ccc(NC(=O)CN2C(=O)/C(=C/C=C/c3ccccc3)SC2=S)cc1 the results were DAX1 inh-1 -1, Wee1 degr inh 3, ssDAF12 agonist 0, hcDAF12 agonist 6.5*, hgDAF-12 ag 3 and DAX1 inh-2 0.
For CCOC(=O)Cn1nc(-c2ccccc2)c2cnc3ccc(C)cc3c21 the results were DAX1 inh-1 1, Wee1 degr inh -1, ssDAF12 agonist 1, hcDAF12 agonist 6.3*, hgDAF-12 ag 1 and DAX1 inh-2 0.
Screening CCCCn1c(N)c(N(CC(C)C)C(=O)c2cc(Cl)nc3ccccc23)c(=O)[nH]c1=O returned DAX1 inh-1 0, ssDAF12 agonist 1.1*, hcDAF12 agonist 0, hgDAF-12 ag 0 and DAX1 inh-2 0.
C/C(=N\Nc1ccc(C(F)(F)F)cn1)c1ccncc1 was read as DAX1 inh-1 0, Wee1 degr inh 4, ssDAF12 agonist -1, hcDAF12 agonist 0, hgDAF-12 ag 4 and DAX1 inh-2 4.0*.
For CCn1c(SCC(=O)Nc2cc(C)on2)nc2c([nH]c3ccccc32)c1=O the results were DAX1 inh-1 0, ssDAF12 agonist 0, hcDAF12 agonist 6.0*, hgDAF-12 ag 1 and DAX1 inh-2 1.
`Cc1ccc(CNC(=O)CSc2ncc(C(=O)Nc3ccccc3)c(=O)n2C)cc1` gave DAX1 inh-1 2, ssDAF12 agonist 1.6*, hcDAF12 agonist 2, hgDAF-12 ag 0 and DAX1 inh-2 1.
`CC(C)(C)CC(=O)Nc1ccccc1N1CCN(c2ccccc2)CC1` gave DAX1 inh-1 -2, Wee1 degr inh 11*, ssDAF12 agonist -1, hcDAF12 agonist -1, hgDAF-12 ag -2 and DAX1 inh-2 1.
`CCOC(=O)c1ccc(C#Cc2ccc3c(c2)C(C)(C)CCS3)nc1` gave ssDAF12 agonist -2, hcDAF12 agonist -1, hgDAF-12 ag -1 and DAX1 inh-2 1.
For O=C(O)c1ccccc1C(=O)Nc1ccc(Oc2cccc(C(F)(F)F)c2)nc1 the results were DAX1 inh-1 1, Wee1 degr inh -1, ssDAF12 agonist 0, hcDAF12 agonist 6.2*, hgDAF-12 ag -2 and DAX1 inh-2 0.
Screening COC(=O)c1cccc(N2C(=O)C[C@](Sc3ccc(OC)cc3)(C(=O)N3CCOCC3)[C@H]2c2ccc(OC)cc2)c1 returned ssDAF12 agonist -1, hcDAF12 agonist -2, hgDAF-12 ag 2 and DAX1 inh-2 -1.
Cc1cc(OCc2nc(-c3cccs3)no2)cc(C)c1Cl was read as DAX1 inh-1 1, Wee1 degr inh 2, ssDAF12 agonist -1, hcDAF12 agonist -1, hgDAF-12 ag 3 and DAX1 inh-2 1.
Screening CCOC(=O)[C@]12CCCC=C1N(Cc1ccc(OC)cc1)C(=O)[C@@H]2CC(=O)N1CCN(C(=O)C2CC2)CC1 returned ssDAF12 agonist 1.8*, hcDAF12 agonist -1, hgDAF-12 ag -1 and DAX1 inh-2 -2.
COCCN1CCN(C(=O)c2cc(COc3ccc(Cl)cc3OC)on2)CC1 was read as DAX1 inh-1 1, ssDAF12 agonist 0, hcDAF12 agonist 4, hgDAF-12 ag 6 and DAX1 inh-2 4.3*.
`CCOc1ccc(N(Cc2nnc3n2CCCCC3)C(=O)Nc2cccc(C)c2)cc1` gave DAX1 inh-1 6.6*, Wee1 degr inh 2, ssDAF12 agonist -1, hcDAF12 agonist 1, hgDAF-12 ag -2 and DAX1 inh-2 1.
For N#CCSc1ccc(-c2nc3ccccc3[nH]2)cn1 the results were DAX1 inh-1 0, Wee1 degr inh 3, ssDAF12 agonist 0, hcDAF12 agonist 2, hgDAF-12 ag 11* and DAX1 inh-2 3.
Screening CN1C(=O)/C(=C/C=C2\SCCN2C)SC1=S returned Wee1 degr inh 8.
`O=C(CNS(=O)(=O)c1ccc(Br)cc1Cl)OCC(=O)N1CCCC1=O` gave DAX1 inh-1 1, ssDAF12 agonist -1, hcDAF12 agonist -1, hgDAF-12 ag 1 and DAX1 inh-2 0.
`COc1ccccc1CNC(=O)CCS(=O)(=O)c1cccc2nonc12` gave DAX1 inh-1 0, Wee1 degr inh 9.8*, ssDAF12 agonist -1, hcDAF12 agonist -1, hgDAF-12 ag -2 and DAX1 inh-2 0.
CCCCC1Cc2[nH]c(=S)[nH]c(=O)c2C(C(C)C)O1 (centres undefined) was read as ssDAF12 agonist -1, hcDAF12 agonist 1, hgDAF-12 ag -1 and DAX1 inh-2 0.
Screening CC(C)CC[n+]1ccn(-c2nc3ccccc3nc2[N-]S(=O)(=O)c2ccc(Cl)cc2)c1 returned DAX1 inh-1 5.3*, Wee1 degr inh 1, ssDAF12 agonist -2, hcDAF12 agonist -1, hgDAF-12 ag 0 and DAX1 inh-2 1.
For Cc1cccc2cc(CN(C(=O)c3cccc([N+](=O)[O-])c3)C(C)C)c(=O)[nH]c12 the results were DAX1 inh-1 0, Wee1 degr inh -4, ssDAF12 agonist 0.9*, hcDAF12 agonist 2, hgDAF-12 ag -1 and DAX1 inh-2 1.
